± gives the standard deviation.
Tests used:
Settings in all cases: modulator concentration 10 µM
[1] = tested on: RAW-Dual (murine macrophage reporter line); experiment: NF-kB reporter (SEAP) activity fold change vs agonist alone; higher = enhanced NF-kB activity
How it was run: (§1)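 Overnight stimulation with a PRR agonist followed pre-incubation for 1 hour at 37 °C with compound at 10 μM final. This was done in RAW-Dual murine macrophage reporter cells seeded at 50 000 per well in 384-well plates. NF-κB (SEAP, QUANTI-Blue absorbance at 620 nm) and IRF (Lucia luciferase, QUANTI-Luc luminescence) were read from the supernatant. Each reporter's fold change relative to the mean agonist-only control on the same plate was averaged over replicate plates.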

[2] = tested on: RAW-Dual (murine macrophage reporter line); experiment: IRF reporter (Lucia luciferase) activity fold change vs agonist alone; higher = enhanced IRF activity
How it was run: as §1

[3] = tested on: RAW-Dual (murine macrophage reporter line); experiment: viability score (confluency relative to resting cells, overnight) (fraction); higher = more viable, active = viable (0.7 or more)
How it was run: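 RAW-Dual macrophages in 384-well plates were incubated overnight with compound, final concentration 10 μM. Confluency images from IncuCyte were processed in IncuCyte software into two masks covering all imaged wells. The viability score is each well's confluency relative to resting cells, and a compound met the cutoff when both masks exceeded 70% of resting cells.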

[4] = agonist: CpG ODN 1826 0.5 ug/mL

Compound | NF-kB reporter [1, 4] | NF-kB reporter ([1]; agonist: LPS 0.1 ug/mL) | NF-kB reporter ([1]; agonist: MPLA […]) | IRF reporter ([2]; agonist: 3'3'-cGAMP 10 ug/mL) | IRF reporter ([2]; agonist: LPS 0.1 ug/mL) | IRF reporter ([2]; agonist: MPLA […]) | viability score [3]
O=C(CSc1nnnn1-c1ccccc1)NC12CC3CC(CC(C3)C1)C2 | 1.01 ± 0.09 | 0.967 ± 0.053 | 0.943 ± 0.059 | 0.96 ± 0.054 | 1.12 ± 0.24 | 0.933 ± 0.058 | 1.02 (active)
O=c1c(CN2CCC(O)(c3ccc(Br)cc3)CC2)coc2ccccc12 | 0.712 ± 0.056 | 0.953 ± 0.059 | 1.07 ± 0.066 | 0.676 ± 0.032 | 1.07 ± 0.14 | 0.85 ± 0.12 | 1.01 (active)
O=[N+]([O-])c1ccc(-n2cccc2C=NNc2nc(N3CCOCC3)nc(N3CCOCC3)n2)cc1 | 0.961 ± 0.42 | 1.09 ± 0.085 | 1.14 ± 0.13 | 0.691 ± 0.022 | 0.999 ± 0.1 | 1.25 ± 0.16 | 1 (active)
COc1cccc(N2CC(C(=O)NC3CCN(c4nccn5c(C)nnc45)CC3)CC2=O)c1 (centres undefined) | 1.03 ± 0.051 | 1.06 ± 0.092 | 0.955 ± 0.088 | 0.968 ± 0.049 | 1.17 ± 0.073 | 1.08 ± 0.11 | 1.01 (active)
CCCn1c(C(O)(c2ccccc2)c2ccccc2)nc2ccccc21 | 0.514 ± 0.034 | 1.07 ± 0.082 | 0.736 ± 0.05 | 1.3 ± 0.08 | 1.1 ± 0.086 | 1.04 ± 0.19 | 0.888 (active)
Cc1cc(N2CCCCC2)nc2ccccc12 | 0.493 ± 0.041 | 0.701 ± 0.056 | 0.73 ± 0.093 | 0.982 ± 0.032 | 1.03 ± 0.098 | 1.21 ± 0.17 | 0.293 (inactive)
O=C1C(CCC(O)c2ccc(F)cc2)C(c2ccc(O)cc2)N1c1ccc(F)cc1 (centres undefined) | 1.09 ± 0.085 | 0.898 ± 0.16 | 1.04 ± 0.098 | 0.942 ± 0.034 | 1.16 ± 0.2 | 1.18 ± 0.25 | 1.01 (active)
CC1(C)Cc2ccccc2C(=C(C#N)C#N)N1 | 1.01 ± 0.08 | 0.912 ± 0.068 | 1.06 ± 0.1 | 1.03 ± 0.041 | 1.33 ± 0.2 | 1.5 ± 0.34 | 1.01 (active)
O=C(O)CCCCCN1C(=O)C(=Cc2cn(-c3ccccc3)nc2-c2cccs2)SC1=S | 1.02 ± 0.063 | 1.12 ± 0.12 | 1.01 ± 0.059 | 1.03 ± 0.038 | 1.27 ± 0.082 | 1.06 ± 0.11 | 1 (active)
CCCCS(=O)(=O)N[C@@H](Cc1ccc(OCCCCC2CCNCC2)cc1)C(=O)O.Cl.O | 1.2 ± 0.34 | 1.05 ± 0.057 | 0.987 ± 0.075 | 0.907 ± 0.035 | 1.14 ± 0.23 | 1.26 ± 0.12 | 0.99 (active)
CC1=CC(=O)c2ccccc2C1=O | 2.29 ± 0.12 | 1.31 ± 0.11 | 1.81 ± 0.2 | 0.357 ± 0.023 | 3.57 ± 0.25 | 1.33 ± 0.4 | 0.0798 (inactive)
CCC(C)(C)C(=O)OC1CC(C)C=C2C=CC(C)C(CCC3CC(O)CC(=O)O3)C21 (centres undefined) | 1.65 ± 0.13 | 1.56 ± 0.11 | 1.91 ± 0.18 | 0.43 ± 0.014 | 0.918 ± 0.087 | 0.524 ± 0.11 | 0.912 (active)
COc1ccc(C(=O)Nc2nc(C)c(C)s2)cc1OC | 0.904 ± 0.093 | 1.02 ± 0.056 | 0.994 ± 0.064 | 0.981 ± 0.024 | 1.55 ± 0.26 | 1.16 ± 0.27 | 1.01 (active)
CC(=O)N[C@H]1[C@H]([C@H](O)[C@H](O)CO)OC(C(=O)O)=C[C@@H]1NC(=N)N | 1.12 ± 0.27 | 0.945 ± 0.12 | 1.02 ± 0.066 | 0.919 ± 0.04 | 1.3 ± 0.24 | 1.08 ± 0.12 | 1.01 (active)
COC(=O)CNC(c1ccccc1)c1cc(Br)ccc1NC(=O)c1ccccc1 (centres undefined) | 1.06 ± 0.18 | 1.03 ± 0.12 | 1.33 ± 0.21 | 1.06 ± 0.035 | 1.16 ± 0.13 | 1.63 ± 0.19 | 1.01 (active)
NNc1ncnc2scc(-c3ccc(Cl)cc3)c12 | 0.931 ± 0.071 | 0.867 ± 0.07 | 1.32 ± 0.42 | 0.333 ± 0.015 | 1.3 ± 0.15 | 1.48 ± 0.21 | 0.997 (active)
COC(=O)C1=C(C)N(C)C(C)=C(C(=O)OC)C1c1cccc(C(F)(F)F)c1 | 0.884 ± 0.069 | 1.07 ± 0.093 | 0.955 ± 0.082 | 0.995 ± 0.035 | 1.32 ± 0.22 | 0.976 ± 0.073 | 1.01 (active)
CNC(=O)c1ccc(Nc2ncc(C(F)(F)F)c(NCc3nccnc3N(C)S(C)(=O)=O)n2)cc1 | 1.25 ± 0.37 | 0.169 ± 0.013 | 2.19 ± 0.34 | 0.0196 ± 0.0024 | 0.0319 ± 0.0037 | 0.0361 ± 0.006 | 0.749 (active)
Brc1ccc2[nH]cc(-c3nnc4ccc5ccccc5n34)c2c1 | 0.644 ± 0.051 | 0.877 ± 0.042 | 1.7 ± 0.35 | 0.971 ± 0.051 | 1.4 ± 0.1 | 2.08 ± 0.22 | 0.973 (active)
COC(CNS(=O)(=O)Cc1ccccc1)c1ccc(Cl)s1 (centres undefined) | 0.959 ± 0.056 | 1.02 ± 0.084 | 0.922 ± 0.052 | 1.24 ± 0.1 | 1.12 ± 0.071 | 1.16 ± 0.35 | 0.639 (inactive)
CN1C(=O)C(=Cc2cccc3ccccc23)SC1=S | 0.909 ± 0.21 | 1.04 ± 0.088 | 0.949 ± 0.073 | 0.939 ± 0.024 | 1.26 ± 0.22 | 1.33 ± 0.15 | 0.998 (active)
CC(=O)N=c1sc(S(N)(=O)=O)nn1C [Prestw-802] | 1.06 ± 0.11 | 0.991 ± 0.098 | 1.02 ± 0.12 | 0.986 ± 0.031 | 1.26 ± 0.15 | 1.39 ± 0.19 | 1.03 (active)
CCS(=O)(=O)c1ccc(-c2ccc(NC(=O)c3cccc(OC)c3OC)cc2)nn1 | 0.914 ± 0.059 | 0.977 ± 0.1 | 1.01 ± 0.1 | 1.05 ± 0.053 | 1.2 ± 0.26 | 1.36 ± 0.4 | 0.955 (active)
CC(C)(C)c1cc(C=NO)c(C(C)(C)C)s1 | 0.48 ± 0.028 | 1.03 ± 0.063 | 0.985 ± 0.061 | 0.6 ± 0.02 | 1.13 ± 0.074 | 0.746 ± 0.22 | 0.0422 (inactive)
O=[N+]([O-])c1ccc2nc(S)sc2c1 | 0.847 ± 0.068 | 1.11 ± 0.15 | 1.11 ± 0.027 | 0.82 ± 0.082 | 0.986 ± 0.12 | 1.03 ± 0.15 | 0.992 (active)
COC(=O)c1ccc(CSc2ccc3nnc(-c4cccc(F)c4)n3n2)o1 | 1 ± 0.08 | 1.18 ± 0.072 | 1.03 ± 0.062 | 0.966 ± 0.035 | 1.05 ± 0.082 | 0.968 ± 0.093 | 0.998 (active)
CC(C)Sc1ccc(CC(=O)Nc2cnoc2)cc1 | 0.869 ± 0.044 | 1.01 ± 0.09 | 1.15 ± 0.095 | 0.848 ± 0.051 | 1.01 ± 0.24 | 1.1 ± 0.4 | 0.912 (active)

— the supplement of paper PMC10646978
